Experimental data taken from PubChem BioAssay (NCATS).
Inconclusive results are not listed. Active and inactive are the calls of the source. The call rests on the fitted dose curve; in most records, active means well fitted curve in the direction sought with a large enough effect; inconclusive means small, poorly fitted or top-dose-only effect, or another doubt; inactive means no such curve, though single readings can be large; an effect the other way counts as inactive or inconclusive.

Tests used:
CRL-7250 = normal cell line; assay: Cytotoxic Profiling of Annotated Libraries Using Quantitative High-Throughput Screening (AID 1296008); conditions: Five cell lines viability, CellTiter-Glo ATP luminescence, 48-72 h; max response: active compounds read low; further: nearly all actives have a fitted effect of over 60% in size; on max response: on the % scale 0 is the no-effect control and ±100 the full control effect
How it was run: (§1)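 Cells exposed to compounds for 48 or 72 hr at 37 degrees Celsius. Viability read as ATP-coupled luminescence with CellTiter-Glo after 10 min at room temperature.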

HaCat [1] = assay: as above; conditions: Five cell lines viability, CellTiter-Glo ATP luminescence, 48-72 h; max response: active compounds read low
How it was run: as §1

KB-3-1 = assay: as above; conditions: Five cell lines viability, CellTiter-Glo ATP luminescence, 48-72 h; max response: active compounds read low
How it was run: as §1

NIH3T3 = assay: as above; conditions: Five cell lines viability, CellTiter-Glo ATP luminescence, 48-72 h; max response: active compounds read low
How it was run: as §1

HACAT [2] = assay: qHTS assay to identify novel small-molecules to repurpose for Merkel cell carcinoma treatment (AID 1296009); conditions: MCC and control cell lines, CellTiter-Glo viability, 72 h; at 44.8 µM (top of the series) unless noted; further: nearly all actives have a fitted effect of over 60% in size
How it was run: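 Dose-response viability screen; 72 hr exposure at 37 degree celsius; CellTiter-Glo added, 10 min room temperature, luminescence read; RLUs scaled between no-cell and DMSO wells.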

C33A = assay: Primary qHTS to identify gynecologic anti-cancer compounds using libraries of approved drugs and bioactive compounds (AID 1345084); conditions: Gynecologic cancer cell panel viability, ATPlite luminescence, 48 h; series mostly up to 57.5 µM; further: on the % scale 0 is the no-effect control and ±100 the full control effect; nearly all actives have a fitted effect of over 55% in size
How it was run: (§2)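 Measured: luminescence after ATPlite addition (15 min, RT). Exposure: 48 h, 37 C, 5% CO2.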

CAOV3 = assay: as above; conditions: Gynecologic cancer cell panel viability, ATPlite luminescence, 48 h; series mostly up to 57.5 µM
How it was run: as §2

CASKI = assay: as above; conditions: Gynecologic cancer cell panel viability, ATPlite luminescence, 48 h; series mostly up to 57.5 µM
How it was run: as §2

Es-2 = assay: as above; conditions: Gynecologic cancer cell panel viability, ATPlite luminescence, 48 h; series mostly up to 57.5 µM
How it was run: as §2

HeLa = assay: as above; conditions: Gynecologic cancer cell panel viability, ATPlite luminescence, 48 h; series mostly up to 57.5 µM
How it was run: as §2

Hek293T = assay: as above; conditions: Gynecologic cancer cell panel viability, ATPlite luminescence, 48 h, control line for the selectivity index; series mostly up to 57.5 µM
How it was run: as §2

JEG-3 = assay: as above; conditions: Gynecologic cancer cell panel viability, ATPlite luminescence, 48 h; series mostly up to 57.5 µM
How it was run: as §2

OV90 = assay: as above; conditions: Gynecologic cancer cell panel viability, ATPlite luminescence, 48 h; series mostly up to 57.5 µM
How it was run: as §2

PA-1 = assay: as above; conditions: Gynecologic cancer cell panel viability, ATPlite luminescence, 48 h; series mostly up to 57.5 µM
How it was run: as §2

SKOV3 = assay: as above; conditions: Gynecologic cancer cell panel viability, ATPlite luminescence, 48 h; series mostly up to 57.5 µM
How it was run: as §2

Cc1cc2c(N3CCCC3)nc(N3CCCC3)nc2n1C
inactive: max response (CRL-7250) 1.58% | outcome (HaCat [1]) | max response (KB-3-1) -0.182% | max response (NIH3T3) -2.11% | outcome (HACAT [2]) | Potency (C33A) | Potency (CAOV3) | Potency (CASKI) | Potency (Es-2) | Potency (HeLa) | Potency (Hek293T) | Potency (JEG-3) | Potency (OV90) | Potency (PA-1) | Potency (SKOV3)

CC1OC2OC(=O)C3(C)CC4C5(CO5)C5=CC(=O)OC(C)(C)C5=CC(=O)C4(C)C(C1=O)C23 (stereo not given)
inactive: max response (CRL-7250) -8.36% | outcome (HaCat [1]) | outcome (KB-3-1) | max response (NIH3T3) 1.81% | outcome (HACAT [2]) inactive [at 17.4 µM] | Potency (C33A) | Potency (CAOV3) | Potency (CASKI) | Potency (Es-2) | Potency (HeLa) | Potency (Hek293T) | Potency (JEG-3) | Potency (OV90) | Potency (PA-1) | Potency (SKOV3)

COc1ccc(-c2cnc3c(-c4cccc5ncccc45)cnn3c2)cc1
inactive: outcome (CRL-7250) | outcome (HaCat [1]) | max response (KB-3-1) -5.9% | max response (NIH3T3) -19.7% | outcome (HACAT [2]) | Potency (C33A) | Potency (CAOV3) | Potency (CASKI) | Potency (Es-2) | Potency (HeLa) | Potency (Hek293T) | Potency (JEG-3) | Potency (OV90) | Potency (PA-1) | Potency (SKOV3)

CC(NCCCc1cccc(C(F)(F)F)c1)c1cccc2ccccc12 (stereo not given)
inactive: max response (CRL-7250) 1.05% | outcome (HaCat [1]) | max response (KB-3-1) -6.75% | max response (NIH3T3) 3.68% | outcome (HACAT [2]) inactive [at 17.4 µM] | Potency (C33A) | Potency (CAOV3) | Potency (CASKI) | Potency (Es-2) | Potency (HeLa) | Potency (Hek293T) | Potency (JEG-3) | Potency (OV90) | Potency (PA-1) | Potency (SKOV3)

CC1=C(C(=O)Nc2cc(Cl)ccc2Cl)C(c2ccco2)C2=C(CCCC2=O)N1 (stereo not given)
inactive: max response (CRL-7250) -1.05% | outcome (HaCat [1]) | max response (KB-3-1) 7.23% | max response (NIH3T3) -25.9% | outcome (HACAT [2]) | Potency (C33A) | Potency (CAOV3) | Potency (CASKI) | Potency (Es-2) | Potency (HeLa) | Potency (Hek293T) | Potency (JEG-3) | Potency (OV90) | Potency (PA-1) | Potency (SKOV3)

C=C1C(=O)O[C@@H]2/C=C(\CO)CC/C=C(\CO)[C@H](OC(C)=O)C(OC(=O)C(C)CC)C12 (stereo not given in full)
inactive: max response (CRL-7250) -5.38% | outcome (HaCat [1]) | outcome (KB-3-1) | max response (NIH3T3) -1.91% | outcome (HACAT [2]) inactive [at 17.4 µM] | Potency (C33A) | Potency (CAOV3) | Potency (CASKI) | Potency (Es-2) | Potency (HeLa) | Potency (Hek293T) | Potency (JEG-3) | Potency (OV90) | Potency (PA-1) | Potency (SKOV3)

C/C=C(/C)C(=O)OC1C=C2C3C(C)C(C)C(OC(=O)C(C)C(C)O)CC3(C)CCC2(C)C2(C)CC(OC(C)=O)C3C(C)(C)C(O)C(=O)CC3(C)C12 (stereo not given)
inactive: max response (CRL-7250) 0.415% | outcome (HaCat [1]) | max response (KB-3-1) 5.54% | max response (NIH3T3) -9.86% | outcome (HACAT [2]) inactive [at 17.4 µM] | Potency (C33A) | Potency (CAOV3) | Potency (CASKI) | Potency (Es-2) | Potency (HeLa) | Potency (Hek293T) | Potency (JEG-3) | Potency (OV90) | Potency (PA-1) | Potency (SKOV3)

O=S1(=O)CCN(Cc2cc(NCC3CCOCC3)c3[nH]c(-c4ccccc4)cc3c2)CC1
inactive: max response (CRL-7250) -9.27% | outcome (HaCat [1]) | max response (KB-3-1) 4.46% | max response (NIH3T3) -21.1% | outcome (HACAT [2]) | Potency (C33A) | Potency (CAOV3) | Potency (CASKI) | Potency (Es-2) | Potency (HeLa) | Potency (Hek293T) | Potency (JEG-3) | Potency (OV90) | Potency (PA-1) | Potency (SKOV3)

COc1ccc(CCO[C@@H]2O[C@H](CO[C@H]3OC[C@](O)(CO)[C@H]3O)[C@@H](OC(=O)/C=C/c3ccc(O)c(O)c3)[C@H](O[C@@H]3O[C@@H](C)[C@H](O)[C@@H](O)[C@H]3O)[C@H]2O)cc1OC
inactive: max response (CRL-7250) -14.2% | outcome (HaCat [1]) | max response (KB-3-1) 2.16% | max response (NIH3T3) -1.58% | outcome (HACAT [2]) inactive [at 17.4 µM] | Potency (C33A) | Potency (CAOV3) | Potency (CASKI) | Potency (Es-2) | Potency (HeLa) | Potency (Hek293T) | Potency (JEG-3) | Potency (OV90) | Potency (PA-1) | Potency (SKOV3)

CC[C@H](C)/C=C(C)/C=C/C1=CC2=CC(=O)[C@]3(C)OC(=O)[C@@H](C(C)=O)[C@@H]3C2=CO1
inactive: max response (CRL-7250) -1.79% | outcome (HaCat [1]) | max response (KB-3-1) 4.01% | max response (NIH3T3) -1.49% | outcome (HACAT [2]) | Potency (C33A) | Potency (CAOV3) | Potency (CASKI) | Potency (Es-2) | Potency (HeLa) | Potency (Hek293T) | Potency (JEG-3) | Potency (OV90) | Potency (PA-1) | Potency (SKOV3)

CC(=O)O[C@@H]1CC2C(C)(C)C(=O)C=C[C@]2(C)C2CC[C@@]3(C)[C@H](c4ccoc4)OC(=O)[C@H]4O[C@]43[C@@]21C (stereo not given in full)
inactive: outcome (CRL-7250) | outcome (HaCat [1]) | outcome (KB-3-1) | max response (NIH3T3) -4.81% | outcome (HACAT [2]) inactive [at 17.4 µM] | Potency (C33A) | Potency (CAOV3) | Potency (CASKI) | Potency (Es-2) | Potency (HeLa) | Potency (Hek293T) | Potency (JEG-3) | Potency (OV90) | Potency (PA-1) | Potency (SKOV3)

O=C(c1cc(Cc2n[nH]c(=O)c3ccccc23)ccc1F)N1CCCNCC1
inactive: max response (CRL-7250) 0.306% | outcome (HaCat [1]) | outcome (KB-3-1) | max response (NIH3T3) 0.0332% | outcome (HACAT [2]) | Potency (C33A) | Potency (CAOV3) | Potency (CASKI) | Potency (Es-2) | Potency (HeLa) | Potency (Hek293T) | Potency (JEG-3) | Potency (OV90) | Potency (PA-1) | Potency (SKOV3)

O=C(O)c1cc(N(Cc2ccc(C3CCCCC3)cc2)C(=O)c2ccc(Oc3ccccc3)cc2)ccc1O
inactive: max response (CRL-7250) -16.9% | outcome (HaCat [1]) | outcome (KB-3-1) | max response (NIH3T3) -0.211% | outcome (HACAT [2]) | Potency (C33A) | Potency (CAOV3) | Potency (CASKI) | Potency (Es-2) | Potency (HeLa) | Potency (Hek293T) | Potency (JEG-3) | Potency (OV90) | Potency (PA-1) | Potency (SKOV3)
